Screening data from PubChem.
Shown are actives, neighbours in structure and some others; about 5% of the full set was active somewhere.
HCMV inh – human cytomegalovirus inhibition; HFF cells, HCMV-luciferase reporter, 72 h; hits give low values; activity change, negative = inhibition, % at 57.5 µM; 4.5% of 410,000 active; in the data active = activity change below about -60%; inconclusive = no clear call, values can overlap the other calls; inactive = above about -39%
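Luciferase read-out from HCMV-luciferase-infected HFFs (MOI 1 PFU/cell) 72 h post infection at 37C; compounds added after 16 h cell attachment; activity normalized between buffer-only basal and Salinomycin (10uM) inhibitor controls.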
Tb PYK inh – T. brucei pyruvate kinase inhibition; Q57TT1; Potency, µM (top dose mostly 76.8 µM), hits mostly inhibitors; TbPYK enzyme, Kinase-Glo Plus ATP luminescence, 45 min; 0.12% of 410,000 active; also: nearly all actives have a fitted effect of over 50% in size
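Assay buffer: 50 mM TEA pH 7.2, 100 mM KCl, 10 mM MgCl2, 0.05% BSA, 0.01% Tween-20. Pyruvate kinase from T. brucei plus substrate met compound, then ADP (130 uM final). Luminescence was read post 45 min RT.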
VACV mCherry inh – vaccinia inhibition (mCherry reporter) | Vaccinia virus mCherry reporter infection, fluorescence | Potency, µM (highest dose often 36.5 µM), usual class: inhibitors | 0.63% of 310,000 active | AID 720579; calls by dose curve; tested in A549 cells; also: nearly all actives have a fitted effect of over 35% in size
VACV Venus inh – vaccinia inhibition (Venus reporter); 0.46% of 330,000 active; AID 720580; Vaccinia virus Venus reporter expression, fluorescence; Potency, µM (doses to about 36.5 µM), hits mostly inhibitors; calls by dose curve; tested in A549 cells; also: nearly all actives have a fitted effect of over 30% in size
LmPK inh – inhibitors of Leishmania mexicana pyruvate kinase | purified LmPK, Kinase-Glo ATP luminescence, 1 h | 0.37% of 290,000 active | Potency, µM (titrated, usually from 57.5 µM), usual class: inhibitors | Q27686
Target sequence (Q27686 whole entry, looked up): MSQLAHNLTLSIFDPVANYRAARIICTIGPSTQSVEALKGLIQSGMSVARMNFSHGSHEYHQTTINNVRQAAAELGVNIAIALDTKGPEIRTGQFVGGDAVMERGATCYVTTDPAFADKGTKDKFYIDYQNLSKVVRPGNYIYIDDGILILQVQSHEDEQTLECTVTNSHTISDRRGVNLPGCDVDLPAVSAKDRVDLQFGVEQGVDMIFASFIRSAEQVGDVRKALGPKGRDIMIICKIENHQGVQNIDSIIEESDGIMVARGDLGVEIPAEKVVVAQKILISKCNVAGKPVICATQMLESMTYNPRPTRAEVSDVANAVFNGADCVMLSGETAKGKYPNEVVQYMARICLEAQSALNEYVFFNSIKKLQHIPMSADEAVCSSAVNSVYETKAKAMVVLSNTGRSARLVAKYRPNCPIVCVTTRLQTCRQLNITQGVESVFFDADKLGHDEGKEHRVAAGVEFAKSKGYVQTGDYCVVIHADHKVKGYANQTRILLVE
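qHTS format; LmPK 0.1 nM; substrates PEP 0.5 mM and ADP 0.1 mM. One-hour room-temperature incubation, then coupled luciferase luminescence; 0.5 nM enzyme wells mark activation.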
Large screens that a line does not name were inactive; ! = repeats disagree. Unless noted, calls follow the shape of the dose curve; as a rule, active = well fitted curve in the direction sought with a large enough effect; inconclusive = small, poorly fitted or top-dose-only effect, or another doubt; inactive = no such curve, though single readings can be large; an effect the other way counts as inactive or inconclusive.

COc1ccc(/C=C/C(=O)NC(C)CCc2ccccc2)cc1 (stereo unspecified)	HCMV inh -60
Cc1nc2ccccc2n1CC(=O)NCc1ccccc1	HCMV inh -78.9, VACV mCherry inh inconclusive
CC(=NCCN1CCOCC1)C1=C(O)c2ccccc2C1=O	HCMV inh -102 (no result: VACV mCherry inh)
CCOc1ccccc1CNC(=O)CCN1C(=O)COc2ccccc21	none
O=c1c(N2CCN(c3cccc(Cl)c3)CC2)csc2ccccc12	VACV mCherry inh inconclusive, VACV Venus inh inconclusive (no result: LmPK inh)
CC(=O)NC(c1ccc(Cl)cc1)c1ccc2cccnc2c1O (stereo unspecified)	HCMV inh -99 (no result: VACV mCherry inh, VACV Venus inh, LmPK inh)
CCc1nc(SCC(=O)O)c(C#N)cc1C	none
Cc1noc(-c2ccc(-c3noc(-c4ccc(F)cc4)n3)cc2)n1	none (no result: LmPK inh)
COc1ccc(CCn2c(N)c(C(=O)NCc3ccco3)c3nc4ccccc4nc32)cc1	HCMV inh -74.6
CC(C)C[C@H]1CNC(=O)C(=O)N1C[C@H]1CCCN1C[C@H](CC(C)C)N1C[C@H](Cc2ccccc2)N(CC2CCCCC2)C(=O)C1=O	none (no result: LmPK inh)
CN(Cc1c[nH]c2ccccc12)C1CCCCC1	HCMV inh -94
CCN(CC)S(=O)(=O)c1cccc(NC(=O)/C=C/c2ccc([N+](=O)[O-])cc2)c1	none
CC(C)C[C@H]1CN([C@@H](CC(C)C)CN2CCC[C@@H]2CN2C(=O)C(=O)NC[C@@H]2Cc2ccccc2)C(=O)C(=O)N1CC1CCCCC1	HCMV inh -66 (no result: LmPK inh)
Cc1onc(-c2c(F)cccc2Cl)c1C(=O)NC(C)c1ccccc1 (stereo unspecified)	HCMV inh inconclusive
Cc1cc(=O)n2[nH]c(=O)c(N=Nc3ccccc3)c2[nH]1	none
NNC(=O)C1C(O)CCC2CN3CCc4c([nH]c5ccccc45)C3CC21 (stereo unspecified)	HCMV inh -100 (no result: LmPK inh)
COc1ccc(NC(=O)CSc2nc(-c3ccc(F)cc3)[nH]c2-c2ccc(C)cc2)cc1OC	none (no result: LmPK inh)
CCOc1ccccc1NC(=O)c1ccc(C(=O)Nc2ccccc2OCC)nc1	HCMV inh -64 (no result: VACV mCherry inh, VACV Venus inh)
O=C(CNC1=NCCC1)c1ccc2c(c1)OCCO2	none (no result: VACV mCherry inh)
O=C(CCC1CCCCC1)Nc1nnc(C(F)(F)F)s1	none (no result: VACV mCherry inh, VACV Venus inh)
Cc1cc(NC(c2ccc(Cl)cc2)c2ccc3cccnc3c2O)no1 (stereo unspecified)	HCMV inh -98, VACV Venus inh inconclusive (no result: VACV mCherry inh)
Cc1ccc(S(=O)(=O)c2nc(S(C)(=O)=O)sc2N2CCCCC2C)cc1 (stereo unspecified)	HCMV inh -75
Cc1ccc(Cl)cc1N1CCN(C(=O)CCNS(=O)(=O)c2ccc3c(c2)CCN3C(=O)C2CC2)CC1	none (no result: LmPK inh)
CC[C@H]1CN2CCC1C[C@@H]2[C@@H](O)c1ccnc2ccc(OC)cc12 (stereo partly specified)	HCMV inh inconclusive, VACV mCherry inh inconclusive (no result: LmPK inh)
C=CCN1c2ccccc2C(=O)C(C)S1(=O)=O (stereo unspecified)	none (no result: LmPK inh)
COc1cc2c(cc1O)C[C@H]1NCCc3cc4c(c-2c31)OCO4	HCMV inh -84, VACV Venus inh inconclusive
Cc1ccccc1C(=O)c1cccn1CC(=O)NCC(C)c1ccccc1 (stereo unspecified)	none (no result: VACV mCherry inh, VACV Venus inh)
CCc1ccccc1Nc1cc(C(=O)NCc2ccccn2)c2ccccc2n1	none
CCCCCc1cc(=O)oc2c(C(CCN3CCCCC3)c3ccc(OC)cc3)c(OC)cc(OC)c12 (stereo unspecified)	VACV mCherry inh 13µM, VACV Venus inh inconclusive
C=CCn1c(SCc2ccc(Cl)cc2)nc2cc(C(=O)N3CCC(C(N)=O)CC3)ccc2c1=O	HCMV inh inconclusive
COC(=O)c1cc2c(s1)-c1cc(F)ccc1OC2	HCMV inh -66
C[N+](C)(C)CCOC(=O)CCC(=O)OCC[N+](C)(C)C	HCMV inh -76.7! (no result: LmPK inh)
CCOc1ccccc1NC(=O)c1nc(S(=O)(=O)Cc2ccccc2)ncc1Cl	HCMV inh -109 (no result: VACV mCherry inh, VACV Venus inh)
COc1ccc(-c2nc(SCC(=O)NCCCc3ccccc3)n[nH]2)cc1	HCMV inh -67 (no result: LmPK inh)
COC(=O)[C@]12CCCCC=C1N(CCC1=CCCCC1)C(=O)[C@H](CC(=O)NCc1ccc(C)o1)C2	none (no result: LmPK inh)
COc1ccc(NC(=O)c2ccc3nc(C)c(N(C)C(=O)CCc4ccccc4)n3c2)cc1OC	none (no result: LmPK inh)
O=C(CN1CCN(c2ccccc2O)CC1)Nc1ccc(S(=O)(=O)N2CCCCCC2)cc1	none (no result: LmPK inh)
CC(=O)c1cc2c(s1)-c1cc(F)ccc1OC2	none
COc1cc(/C=C/C(=O)Nc2ccc(OC)c(S(=O)(=O)N3CCOCC3)c2)ccc1OC(F)F	HCMV inh -86, VACV mCherry inh inconclusive, VACV Venus inh inconclusive (no result: LmPK inh)
Cc1nc(N2CCN(Cc3ccccc3)CC2)nc2c1C(=O)CCC2	HCMV inh -97
CCOc1ccc(N=Nc2c(=O)[nH]n3c(=O)cc(C)[nH]c23)cc1	LmPK inh 14µM (no result: VACV mCherry inh)
Cc1nnc(-c2ccccc2)c(=O)n1/N=C/c1c(O)ccc2ccccc12	HCMV inh -98.7, VACV mCherry inh 3.16µM, VACV Venus inh inconclusive
Fc1ccccc1-c1nc(NCCCN2CCOCC2)c2ccccc2n1	none
Cc1onc(-c2ccccc2Cl)c1C(=O)Nc1ccc(-n2nncc2-c2ccco2)cc1	none (no result: HCMV inh, VACV mCherry inh, VACV Venus inh)
Cc1ccc(-c2nc(-c3cccnc3)no2)cc1	none
OC(CNC1CCCC1)COCCOc1ccc(Br)cc1 (stereo unspecified)	none
COc1cc2c(cc1OC)-c1c(OC)c(OC)cc3c1C(C2)N(C)CC3 (stereo unspecified)	none
CCCc1ccc(-c2cc(C(=O)N3CCN(c4ccccn4)CC3)c3ccccc3n2)cc1	HCMV inh -64 (no result: VACV mCherry inh, VACV Venus inh)
O=S(=O)(c1ccccc1)N1CCN(CC2CC3C=CC2C3)CC1 (stereo unspecified)	HCMV inh -102
COc1ccc(-n2c(SCC(=O)NCCCN3CCCC3=O)nnc2C(C)N2CCCCC2)cc1 (stereo unspecified)	none (no result: VACV mCherry inh, VACV Venus inh)
O=C(NC(=S)N1CCCC1)c1cccc([N+](=O)[O-])c1	none (no result: VACV mCherry inh, VACV Venus inh)
O=C(COc1cccc(F)c1)Nc1nc(-c2ccccn2)cs1	VACV mCherry inh 11µM, VACV Venus inh inconclusive (no result: LmPK inh)
c1ccc(-c2noc(-c3cccnc3)n2)nc1	LmPK inh 14µM (no result: VACV mCherry inh, VACV Venus inh)
CC1(c2nnc(-c3ccccc3)o2)CC(c2ccc(Cl)cc2)=NO1 (stereo unspecified)	none
Cc1cc(=O)c2ccccc2n1Cc1ccccc1	HCMV inh -69.8
O=C1c2ccccc2C(c2nnnn2-c2ccc3c(c2)OCCO3)N1Cc1ccc(F)cc1 (stereo unspecified)	none (no result: LmPK inh)
CCCCCCCCCCC(=O)NNC(=O)c1c(O)c2ccccc2n(CC)c1=O	none (no result: HCMV inh, Tb PYK inh, VACV mCherry inh, VACV Venus inh)
c1ccc2c(NCCCN3CCOCC3)c3ccccc3nc2c1	HCMV inh -102 (no result: Tb PYK inh, VACV mCherry inh, VACV Venus inh)
NC(=S)c1cn(C2OC(CO)C(O)C2O)c2ncnc(N)c12 (stereo unspecified)	HCMV inh -99 (no result: VACV mCherry inh, VACV Venus inh)
CCN(CC)CCNC(=O)C1CCCCN1S(=O)(=O)c1cccc([N+](=O)[O-])c1 (stereo unspecified)	none
CCN(CC)S(=O)(=O)c1ccc(/C=C/C(=O)Nc2ccc(F)c(F)c2F)cc1	HCMV inh -64
CCCNC(=O)COc1nc2ccccc2nc1N1CCOCC1	none
c1ccc(-c2noc(-c3ccncc3)n2)nc1	Tb PYK inh inconclusive, LmPK inh 13µM
